Test systems include DU-145 prostate; K-562 leukemia; MALME-3M melanoma; MDA-MB-231 breast; RXF 393 renal; SF-268 CNS; SF-295 CNS; SF-539 CNS; UACC-257 melanoma; M14 melanoma; HCT-15 colon; HT29 colon; SNB-75 CNS; SNB-19 CNS; U251 CNS; PC-3 prostate; SK-MEL-5 melanoma; UACC-62 melanoma; LOX IMVI melanoma; SK-MEL-28 melanoma.
Experiment in all cases: NCI-60 one-dose screen, 48 h (100 = growth as untreated, 0 = no growth, -100 = all killed)
Settings in all cases: 10 µM unless noted

SMILES strings stand for the structures. The panel holds about 83,000 compounds, 20% with a hit somewhere; the sample as a whole holds those more often.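 48-hour exposure, single concentration, 96-well plates; percent growth endpoint where 0 means no net growth. Active: below 10.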 Values without a mark were called inactive. The source made the active and inactive calls.

As to `O=C(NCCN1CCC(O)CC1)c1cc2c(o1)C(=O)c1ccccc1C2=O`, the growth in the assay on DU-145 prostate is -97.6% (active); with K-562 leukemia, 2.8% (active); with MALME-3M melanoma, -99.2% (active); with MDA-MB-231 breast it was -24.6% (active); in the assay on RXF 393 renal, -99% (active); with SF-268 CNS, -54.8% (active). For the same molecule, the growth in the assay with SF-295 CNS was -96.2% (active); in the assay on SF-539 CNS it was -97.5% (active); with UACC-257 melanoma, -86.9% (active); in the assay on M14 melanoma, -85.3% (active); with HCT-15 colon, -80.8% (active); with HT29 colon it was -5.34% (active). For the same molecule, the growth is -98.5% (active) in the assay with SNB-75 CNS; -98.1% (active) in the assay with SNB-19 CNS; -88.1% (active) in the assay on U251 CNS; -28.4% (active) with PC-3 prostate; -99.2% (active) in the assay on SK-MEL-5 melanoma; -89.4% (active) in the assay on UACC-62 melanoma. Moreover, the growth with LOX IMVI melanoma was -89.3% (active); in the assay on SK-MEL-28 melanoma it was -74.3% (active).
As to `COc1ccc(-c2cc(-c3cc(OC)ccc3O)[nH]c(=O)c2C#N)cc1`, the growth is 79.8% in the assay on DU-145 prostate; 23.7% in the assay on K-562 leukemia; 60.7% in the assay with MALME-3M melanoma; 45% in the assay on MDA-MB-231 breast; 81.2% in the assay with RXF 393 renal; 61.3% in the assay with SF-268 CNS. The growth in the assay with SF-295 CNS was 54%; in the assay on SF-539 CNS, 39.4%; in the assay with UACC-257 melanoma it was 61%; in the assay with M14 melanoma, 27%; in the assay with HCT-15 colon it was 60.2%; in the assay on HT29 colon it was 28.4%. Further, the growth with SNB-75 CNS was 58.9%; in the assay with SNB-19 CNS, 65.4%; in the assay with U251 CNS, 22.5%; in the assay on PC-3 prostate, 52%; in the assay on SK-MEL-5 melanoma, 31.4%; in the assay with UACC-62 melanoma, 41.4%. Also, the growth is 40.5% in the assay with LOX IMVI melanoma and 67.5% with SK-MEL-28 melanoma.
Consider `CS(=O)(=O)c1ccc(-c2nc3cc(Cl)ccc3n2CC(=O)N/N=C/c2ccc(Cl)cc2)cc1`, for which the growth in the assay with DU-145 prostate was 70.1%; in the assay with K-562 leukemia, 17%; in the assay on MALME-3M melanoma it was 46.6%; with MDA-MB-231 breast, 48.9%; with RXF 393 renal, -25.1% (active); with SF-268 CNS it was 50.2%. Besides, the growth is -36.9% (active) in the assay on SF-295 CNS; -3.48% (active) with SF-539 CNS; 67.7% with UACC-257 melanoma; 61.2% in the assay on M14 melanoma; 72.6% in the assay on HCT-15 colon; 36.2% in the assay with HT29 colon. The growth in the assay on SNB-75 CNS was 42.1%; in the assay on SNB-19 CNS, 51.3%; in the assay on U251 CNS it was 30.5%; in the assay with PC-3 prostate it was 45.5%; in the assay with SK-MEL-5 melanoma it was 23.1%; with UACC-62 melanoma, 56.2%. Also, the growth in the assay on LOX IMVI melanoma is 30.7%; in the assay with SK-MEL-28 melanoma, 43.6%.
Turning to `O=C(/C=C/C12c3ccccc3C(c3ccccc31)C1C(=O)N(c3ccccc3)C(=O)C12)c1ccccc1` (stereo not given), the growth with DU-145 prostate was 5.98% (active); in the assay on K-562 leukemia, 14.5%; with MALME-3M melanoma it was -38.1% (active); in the assay on MDA-MB-231 breast, -3.22% (active); in the assay with RXF 393 renal it was -72.8% (active); in the assay on SF-268 CNS it was 35.9%. Further, the growth with SF-295 CNS is -3.2% (active); with SF-539 CNS it was -3.29% (active); in the assay with UACC-257 melanoma it was 33.6%; in the assay with M14 melanoma, 14.7%; in the assay on HCT-15 colon, -25.8% (active); with HT29 colon, 15.1%. Besides, the growth with SNB-75 CNS is 34.2%; in the assay on SNB-19 CNS it was 31.2%; with U251 CNS, 7.97% (active); with PC-3 prostate it was 21.2%; in the assay on SK-MEL-5 melanoma it was -67.1% (active); with UACC-62 melanoma, 1.31% (active). The growth with LOX IMVI melanoma is -81.4% (active); in the assay on SK-MEL-28 melanoma it was 2.04% (active).
For `N=C(N)c1ccc(-c2ccc(-c3ccc(Cl)cc3Cl)o2)cc1`, the growth with DU-145 prostate is -17.9% (active); in the assay with K-562 leukemia, -12.9% (active); in the assay with MALME-3M melanoma it was 17.4%; with MDA-MB-231 breast, -69.7% (active); with RXF 393 renal, 32.1%; with SF-268 CNS, 47.3%. Besides, the growth was -77.1% (active) in the assay on SF-295 CNS; -61.7% (active) in the assay on SF-539 CNS; 90.9% with UACC-257 melanoma; 8.85% (active) with M14 melanoma; -74.1% (active) with HCT-15 colon; -71.1% (active) with HT29 colon. For the same molecule, the growth in the assay on SNB-75 CNS was 19.7%; in the assay with SNB-19 CNS it was -1.88% (active); in the assay with U251 CNS, -59.4% (active); with PC-3 prostate, 52.6%; in the assay with SK-MEL-5 melanoma, 72.5%; in the assay on UACC-62 melanoma, 72.1%. In addition, the growth was -94.7% (active) in the assay on LOX IMVI melanoma and 46% in the assay with SK-MEL-28 melanoma.
In the case of `CC(C)(C)c1ccc(C(=O)Nc2sc3c(c2C(N)=O)CCC(=O)C3)cc1`, the growth is 24.7% in the assay on DU-145 prostate; 4.82% (active) in the assay with K-562 leukemia; -53.4% (active) with MALME-3M melanoma; -59.5% (active) in the assay on MDA-MB-231 breast; -22.4% (active) with RXF 393 renal; -2.29% (active) in the assay on SF-268 CNS. Besides, the growth with SF-295 CNS was -48.3% (active); in the assay on SF-539 CNS, -77.8% (active); with UACC-257 melanoma, -30.4% (active); in the assay with M14 melanoma, -49.2% (active); in the assay with HCT-15 colon it was -29.3% (active); in the assay on HT29 colon, 3.24% (active). Further, the growth is -49.3% (active) in the assay with SNB-75 CNS; 15.2% in the assay with SNB-19 CNS; -43.8% (active) with U251 CNS; -5.7% (active) in the assay on PC-3 prostate; -81.2% (active) with SK-MEL-5 melanoma; -36.7% (active) in the assay with UACC-62 melanoma. In addition, the growth was -55.1% (active) in the assay with LOX IMVI melanoma and -14.9% (active) in the assay with SK-MEL-28 melanoma.
Consider `CN1CCN(CCCOc2ccc3nc(Nc4cc(Cl)cc(Cl)c4)ccc3c2)CC1`, for which the growth in the assay with DU-145 prostate was -84.1% (active); in the assay on K-562 leukemia, -61.8% (active); with MALME-3M melanoma, -54.4% (active); in the assay on MDA-MB-231 breast, -73.2% (active); in the assay with RXF 393 renal, -60.6% (active); in the assay on SF-268 CNS, -78.9% (active). The growth in the assay with SF-295 CNS was -75.9% (active); with SF-539 CNS, -86.5% (active); with UACC-257 melanoma, -81.5% (active); with M14 melanoma, -62.2% (active); in the assay on HCT-15 colon, -87.6% (active); in the assay on HT29 colon, -94.4% (active). Further, the growth with SNB-75 CNS is -94.5% (active); in the assay on SNB-19 CNS it was -76.2% (active); in the assay with U251 CNS it was -87.5% (active); in the assay on PC-3 prostate, -57.8% (active); in the assay on SK-MEL-5 melanoma, -94.9% (active); in the assay on UACC-62 melanoma, -81.5% (active). In addition, the growth with LOX IMVI melanoma was -94.4% (active); with SK-MEL-28 melanoma, -87.2% (active).
As to `COc1cc(C2C=C(c3cccc(NC(C)=O)c3)Nc3ncnn32)cc(OC)c1OC` (stereo not given), the growth with DU-145 prostate was 2.4% (active); in the assay with K-562 leukemia, 23.6%; with MALME-3M melanoma, 25.6%; with MDA-MB-231 breast, 16.4%; in the assay with RXF 393 renal, -28.3% (active); in the assay with SF-268 CNS, 36.9%. Further, the growth is -58% (active) with SF-295 CNS; -5.24% (active) in the assay on SF-539 CNS; 71.2% with UACC-257 melanoma; 20.4% with M14 melanoma; 41.4% in the assay with HCT-15 colon; 10.9% with HT29 colon. Further, the growth in the assay with SNB-75 CNS was 21.9%; in the assay with SNB-19 CNS, 52%; with U251 CNS, 25.4%; in the assay on PC-3 prostate it was 33.3%; with SK-MEL-5 melanoma it was 21.6%; in the assay on UACC-62 melanoma, 22.9%. Moreover, the growth in the assay with LOX IMVI melanoma was 42.1%; with SK-MEL-28 melanoma it was 51.5%.

The record behind these values is PubChem BioAssay (NCI).
